Compound activity from PubChem BioAssay.
KB-3-1 cytotox: kills parental KB-3-1 adenocarcinoma cells; Potency, µM (highest dose often 46.1 µM), usual class: cytotoxic; AID 1347075; 400,000 tested, 1.4% active; KB-3-1 viability, CellTiter-Glo ATP luminescence, 72 h; note: % is set by controls: 0 for no effect and ±100 for the full control effect; nearly all actives have a fitted effect of over 60% in size
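KB-3-1 parental drug-naive adenocarcinoma cells in DMEM/10% FBS, incubated 72 h at 37 C with pin-transferred compounds across a concentration series. Viability by CellTiter-Glo luminescence; concentration-response curves fitted after normalization.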
PINK1 expr mod: changes PINK1 expression | 410,000 tested, 0.2% active | AID 624263 | PINK1 immunofluorescence, high-content cytometry, 24 h | Potency, µM (series often up to 76.6 µM), inactives show top-dose activation (PINK1 increase), usual class: activators; active = well fitted activation curve with a large enough effect; inconclusive = small, poorly fitted or top-dose-only effect; cell line not stated here; note: % of control where 0% means no effect; nearly all actives have a fitted effect of over 65% in size
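Stable cell line treated 24 h with compounds at 5 concentrations (CCCP controls), then fixed and immunostained for PINK1 plus nuclear and cell stains; PINK1 immunofluorescence quantified by laser-scanning microplate cytometry.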
MCF10A rereplic: DNA re-replication induction in MCF 10a cells | MCF 10A DNA re-replication, Hoechst nuclear intensity, 48 h | Potency, µM (titrated, usually from 46.1 µM), without a hit: top-dose activity, positive = re-replication, hits mostly activators | 350,000 tested, 2.9% active | AID 624296; note: % of control where 0% means no effect; nearly all actives have a fitted effect of over 50% in size
SW480 rereplic: DNA re-replication induction in SW480 cells; SW480 DNA re-replication, Hoechst DNA content imaging, 48 h; Potency, µM (highest dose often 46.1 µM), for the others: at the highest dose re-replication activation, hits mostly activators; 340,000 tested, 1.8% active; AID 624297; note: % of control where 0% means no effect; nearly all actives have a fitted effect of over 55% in size
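Cells (250 per well) received 23 nL compound or DMSO by pin tool and were kept 48 hr at 37 C, 5% CO2. Nuclei were then stained with Hoechst for 40 min and scanned for DNA content.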
KB-V1 cytotox: kills drug-selected multidrug resistant KB-V1 cells; KB-V1 MDR cells viability, CellTiter-Glo, 72 h; Potency, µM (doses to about 46.1 µM), actives largely listed as cytotoxic; 400,000 tested, 3.4% active; AID 1347076; note: % is set by controls: 0 for no effect and ±100 for the full control effect; nearly all actives have a fitted effect of over 60% in size
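KB-V1, DMEM (no phenol red) + 10% FBS; cpd pin-transferred, titration series; 72 h, 37 degrees C; CellTiter-Glo, luminescence. Data normalized, curve-fit.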
TSG101-PTAP inh: blocks PTAP/TSG101 interaction to inhibit HIV-1 budding; Q99816; Potency, µM (top dose mostly 115 µM), inactives show at the highest dose activity change, negative = inhibition, most hits filed as inhibitors; AID 493005; Fluorescence polarization, FITC-PTAP peptide / Tsg101 binding; 340,000 tested, under 10 active; active = well fitted inhibition curve with a large enough effect in the main read-out, with a control signal flat, not every such curve was filed as active; inconclusive = small, poorly fitted or top-dose-only effect, or effect the other way, or a change in a side signal; inactive = no such curve, though single readings can be large or run the other way; note: % of control where 0% means no effect
Target sequence (Q99816 whole entry, looked up): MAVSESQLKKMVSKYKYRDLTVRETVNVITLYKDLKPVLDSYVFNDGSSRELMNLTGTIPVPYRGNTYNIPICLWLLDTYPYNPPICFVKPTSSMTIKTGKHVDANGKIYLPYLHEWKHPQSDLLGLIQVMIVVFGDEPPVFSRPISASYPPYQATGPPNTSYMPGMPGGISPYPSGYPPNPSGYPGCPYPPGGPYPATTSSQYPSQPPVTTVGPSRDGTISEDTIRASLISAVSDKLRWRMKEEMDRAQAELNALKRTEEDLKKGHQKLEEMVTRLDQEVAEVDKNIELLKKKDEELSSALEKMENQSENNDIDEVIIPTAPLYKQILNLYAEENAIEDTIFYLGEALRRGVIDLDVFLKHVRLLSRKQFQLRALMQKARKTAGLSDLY
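Fluorescence polarization binding of Tsg101 binding domain (10 uM final) to FITC-labeled PTAP peptide (50 nM final) in HEPES pH 7.5 buffer with NaCl, Tween 20, EDTA, TCEP. Compounds added before peptide; binding 20 min at RT.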
Numbers without * were called inactive; i = inactive; ? = inconclusive; nt = no result given; [ ] = remark or other dose. Rows were chosen to be rich in hits. Some 6.8% of all compounds tested hit in one or more screens of this group. Unless noted, calls come from the whole dose curve; as a rule, active = well fitted curve in the direction sought with a large enough effect; inconclusive = small, poorly fitted or top-dose-only effect, or another doubt; inactive = no such curve, though single readings can be large; an effect the other way counts as inactive or inconclusive. Potency is the fitted concentration of half-maximal effect.

SMILES	KB-3-1 cytotox	PINK1 expr mod	MCF10A rereplic	SW480 rereplic	KB-V1 cytotox	TSG101-PTAP inh
COC(=O)c1c(OCc2ccccc2)cc(=O)n2c1CCN(Cc1cccc(C)n1)CC2	nt	1.7%	nt	nt	nt	nt
N#CC(c1ccccc1)c1ccc([N+](=O)[O-])cc1 (stereo not drawn)	20.6µM*	3.7%	nt	nt	i	nt
COc1ccc2cnnc(SCC(=O)Nc3ccc(C(C)=O)cc3)c2c1OC	i	1.1%	-8.5%	-6.3%	5.17µM*	-3.9%
COc1ccc(N2C(=O)[C@@H]3C[C@H]2CN3Cc2ccc3nccnc3c2)cc1Cl	nt	-0.3%	nt	nt	nt	nt
CCCCCC1CCC(C(=O)NNC(=S)NCC)CC1 (stereo not drawn)	?	2.1%[38.3 µM]	?	-3.8%	14.6µM*	-6.5%
CCN(CC)c1ccc(NC(=O)CCCCCN2C(=O)c3ccccc3C2=O)cc1	i	-2.6%	5.4%	-2.8%	4.61µM*	-3.6%
CCN(C(=O)c1cccs1)c1nnc(-c2ccncc2)s1	i	-1.1%	27.3%	-14.3%	18.4µM*	-7.0%
CCCCCCCCCCCC[n+]1ccc2ccccc2c1	nt	nt	54.9%	?	nt	nt
O=S(=O)(c1ccc(NCCOc2ccccc2)nc1)N1CCCC1	i	0.2%	-5.6%	-6.1%	20.6µM*	-4.6%
CNC(=O)COC(=O)c1ccccc1C(=O)c1ccc(Cl)c([N+](=O)[O-])c1	i	0.3%	5.8µM*	5.8µM*	?	-2.0%
O=C(CN1C(=O)S/C(=C\c2ccc(Cl)cc2)C1=O)NC1C=CS(=O)(=O)C1 (stereo not drawn)	i	-0.1%	?	23.1µM*	i	-4.4%
CCN(Cc1ccccc1)S(=O)(=O)c1ccc2c(c1)CC(C)N2C(=O)C1CCC1 (stereo not drawn)	?	2.3%	nt	nt	?	nt
CCc1cc(-c2nc(N)ncc2-c2ccc(Br)cc2)c(O)cc1OC	i	-1.2%	18.4µM*	6.6%	i	-6.7%
C/C(=N\OCC(=O)Nn1c(C)nc2ccccc2c1=O)c1ccccc1	i	-0.5%	1.9%	0.1%	16.4µM*	-1.4%
Cc1ccccc1C(=O)NCc1nc2cccnc2n1Cc1ccccc1	nt	1.1%	nt	nt	nt	nt
Cc1cc(NC(=O)C2CCN(S(=O)(=O)c3c(C)noc3C)CC2)ccc1Br	i	8.5%	20.6µM*	?	i	-6.0%
Cc1cccc(CSc2cn(CC(=O)N3CCCC3)c3ccccc23)c1	nt	-0.8%	nt	nt	nt	nt
CCCn1c(=O)c2ccccc2n2c(SCC(=O)N3CCc4ccccc4C3)nnc12	i	1.2%	-3.8%	-2.9%	2.91µM*	-2.8%
COc1ccc(NC(=O)Cn2c(=O)n(-c3ccc(Cl)cc3)c(=O)c3c(C)c(C(=O)N(C)C)sc32)cc1Cl	nt	0.8%	nt	nt	nt	nt
COC(=O)c1ccccc1NC(=O)c1cc(=O)c2ccc(C)c(C)c2o1	?	2.4%	nt	nt	i	nt
CCC(=O)Nc1ccc(S(=O)(=O)N2CCc3ccccc32)cc1	i	4.7%	?	-10.6%	i	-5.3%
O=C(Cc1cccs1)Nn1c(Cc2cccs2)nc2ccccc2c1=O	i	1.7%	3.4%	-3.3%	20.6µM*	-1.7%
Cc1ccc(C(=O)C2=C(O)C(=O)N(CC3CCCO3)C2c2ccccc2F)o1 (stereo not drawn)	i	-0.7%	-0.1%	4.6%	i	0.2%
O=C(N/N=C/c1ccc([N+](=O)[O-])o1)c1cc2c(ccc3ccccc32)o1	i	7.9%	2.59µM*	?	i	-0.4%
COc1cccc(/C(O)=C2\C(=O)C(=O)N(c3ccccn3)C2c2cccc(OC)c2OC)c1 (stereo not drawn)	i	5.7%[38.3 µM]	11.3%	-13.0%	23.1µM*	-2.4%
SMILES	KB-3-1 cytotox	PINK1 expr mod	MCF10A rereplic	SW480 rereplic	KB-V1 cytotox	TSG101-PTAP inh
CSc1nnc(-c2sc3cc(C(F)(F)F)cnc3c2-c2ccccc2)n1C	6.51µM*	0.7%	4.61µM*	13.9%	3.66µM*	-4.6%
Cc1cc(C)cc(NC(=O)CCN2C(=O)c3ccccc3Sc3ncccc32)c1	nt	0.1%	nt	nt	nt	nt
CN(C)c1ccc(/C=N\NC(=S)SCN2C(=O)C3CCC(C)(C2=O)C3(C)C)cc1 (stereo not drawn)	i	-0.8%	7.31µM*	?	i	-0.4%
CCOc1ccc(N2C(=O)S/C(=C\c3ccc(O)c(OCC)c3)C2=O)cc1	i	?	16.4µM*	?	i	29.1%
Clc1nc(NCc2ccco2)nc(N2CCCCC2)n1	i	13.8%	?	4.61µM*	i	0.8%
S=c1nc[nH]c2nc[nH]c12	0.82µM*	6.9%	?	-0.3%	1.16µM*	0.0%
COCCn1c(CCC(=O)Nc2ccc(OC)c(OC)c2)nc2cccnc21	i	1.4%	nt	nt	i	nt
C=CCn1c(SCc2ccc(C#N)cc2)nnc1-c1ccccc1	i	-5.2%[38.3 µM]	-2.8%	-8.1%	9.2µM*	0.6%
Cc1noc(C)c1C(=O)Nc1ccc(S(=O)(=O)N2CCC(C)CC2)cc1	i	-0.6%	-0.8%	18.4µM*	?	-5.2%
COCCNC(=S)N/N=C(\C)c1ccc(-n2ccnc2)cc1	i	-4.2%[38.3 µM]	16.4%	7.08µM*	?	-3.1%
CNc1ccnc(-c2ccccc2C(F)(F)F)n1	nt	0.5%	nt	nt	nt	nt
CN1CCN(c2ncc3nc(CCc4ccccc4)c(=O)n(C4CC4)c3n2)CC1	nt	2.1%	nt	nt	nt	nt
COc1ccc2cc(C(=O)/C=C/c3cc(OC)c(OC)c(OC)c3)ccc2c1	i	3.4%	13µM*	20.6µM*	i	1.0%
Cc1cccc2cc3c(N)c(C(=O)N4CCOCC4)sc3nc12	2.91µM*	0.8%	4.11µM*	3.55µM*	3.66µM*	0.4%
Cc1ccc(NC(=O)CSc2nc3ccccc3nc2Cc2ccccc2F)cc1F	i	?	nt	nt	?	nt
O=C(NC1CC(=O)N(c2ccccc2)C1)c1ccc(S(=O)(=O)N2CCOCC2)cc1 (stereo not drawn)	nt	-0.6%	nt	nt	nt	nt
CCOC(=O)CN1C(=O)N[C@@H](c2ccc(Br)cc2)C(C(=O)OC)=C1C	i	2.3%	1.6%	-18.9%	i	0.8%
CCn1c(SCC(=O)Nc2ccc(OC)cc2)nc2nc3c(cc2c1=O)CCCC3	i	2.5%	0.0%	11.6%	i	-1.3%
COc1ccc(CCNC2=C(Cl)C(=O)N(CCc3ccc(OC)c(OC)c3)C2=O)cc1OC	?	10.7%	3.4%	1.6%	20.6µM*	0.9%
Nc1ccccc1-c1nc2ccccc2s1	i	6.0%	16.4µM*	?	i	1.2%
O=C1CN(S(=O)(=O)c2cc(Br)ccc2Br)CCN1	i	1.9%	2.3%	-7.8%	i	-6.8%
